Experiment in all cases: NCI-60 one-dose screen, 48 h (100 = growth as untreated, 0 = no growth, -100 = all killed)
The test system of one assay is T-47D breast. The conditions noted are these: 10 µM unless noted.
A further assay relates to BT-549 breast. The conditions noted are these: 10 µM unless noted.
The subject of another assay is MDA-MB-435 melanoma. As to conditions: 10 µM unless noted.
The next assay concerns SW-620 colon. The conditions noted are these: 10 µM unless noted.
A further assay relates to MCF7 breast. The conditions noted are these: 10 µM unless noted.
The next assay deals with HCT-116 colon. The conditions noted are these: 10 µM unless noted.
Another assay has as its system HCC-2998 colon. The conditions noted are these: 10 µM.
The test system of a further assay is KM12 colon. The conditions noted are these: 10 µM unless noted.

This is part of a sample that, as a whole, favours compounds with a hit. Of some 83,000 tested, about 20% had one in any assay.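 In brief: 96-well plates, 48 h treatment, single concentration, percent growth endpoint.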 Unmarked numbers belong to inactive results. Activity calls are given as the source filed them. How the source made its calls: active means growth percent below 10; inactive means the rest.

In the case of `O=C(NO)c1ccc(Cn2c(=O)n(CCc3ccccc3)c(=O)c3ccccc32)cc1`, the growth in the assay on T-47D breast is 29%; in the assay with BT-549 breast, 52.4%; in the assay with MDA-MB-435 melanoma, 19.1%; in the assay with SW-620 colon, 20.9%; with MCF7 breast it was 27.9%; in the assay with HCT-116 colon, 4.18% (active). In addition, the growth is 62.5% with HCC-2998 colon and 25.2% with KM12 colon.
Turning to `Nc1nc(Nc2ccccc2)c(C=Nc2ccccc2)c(=O)[nH]1`, the growth with T-47D breast was 81.4%; in the assay with BT-549 breast, 75.1%; in the assay with MDA-MB-435 melanoma, 94.7%; in the assay with SW-620 colon it was 98.4%; with MCF7 breast, 92.5%; in the assay on HCT-116 colon, 85.1%. Moreover, the growth with HCC-2998 colon is 99.3%; in the assay with KM12 colon, 98.6%.
Turning to `O=c1[nH]c(N2CCOCC2)nc2scc(-c3ccccc3)c12`, the growth is 80.7% in the assay on T-47D breast; 92.4% in the assay on BT-549 breast; 91.7% in the assay on MDA-MB-435 melanoma; 110% in the assay on SW-620 colon; 92.2% in the assay with MCF7 breast; 98.3% in the assay with HCT-116 colon. For the same compound, the results for the growth in the assay with HCC-2998 colon and in the assay on KM12 colon were 106% and 97.6%, respectively.
As for `c1cc(OCCN2CCCCC2)cc(-c2n[nH]c3ccc(-c4ncn[nH]4)cc23)c1`, the growth with T-47D breast is 68.3%; in the assay on BT-549 breast it was 70.3%; in the assay with MDA-MB-435 melanoma, 42.1%; in the assay on SW-620 colon, 35.6%; in the assay on MCF7 breast it was 57.9%; with HCT-116 colon, 28.7%. The growth in the assay on HCC-2998 colon was 66.7%; in the assay on KM12 colon, 39.6%.
As for `O=C(NOC[C@H](O)CO)c1ccc(F)c(F)c1Nc1ccc(I)cc1F`, the growth with T-47D breast is 62.2%; in the assay with BT-549 breast it was 80.4%; in the assay with MDA-MB-435 melanoma it was 33%; in the assay on SW-620 colon, 18.5%; in the assay on MCF7 breast it was 93.3%; in the assay with HCT-116 colon, 11.5%. In addition, the values for the growth in the assay on HCC-2998 colon and in the assay with KM12 colon were -15.9% (active) and 24.1%, respectively.
For `CCCCCCCC(=O)SCC/C=C/[C@@H]1CC(=O)NCc2nc(co2)C2=N[C@@](C)(CS2)C(=O)N[C@@H](C(C)C)C(=O)O1`, the growth in the assay with T-47D breast is -5.12% (active); in the assay with BT-549 breast it was 13.2%; in the assay with MDA-MB-435 melanoma it was -31.8% (active); with SW-620 colon it was -29.2% (active); with MCF7 breast, 14.9%; in the assay with HCT-116 colon it was -63.2% (active). The values for the growth with HCC-2998 colon and in the assay with KM12 colon were -68.8% (active) and 1.36% (active), respectively.
Regarding `Cc1ncc(-c2ccnc(Nc3ccc(S(C)(=O)=O)cc3)n2)n1C(C)C`, the growth is -12.3% (active) in the assay with T-47D breast; -11.4% (active) with BT-549 breast; -45.2% (active) with MDA-MB-435 melanoma; 0.356% (active) with SW-620 colon; 2.6% (active) with MCF7 breast; -0.0408% (active) in the assay on HCT-116 colon. Further, the growth in the assay with HCC-2998 colon is -15.6% (active); in the assay on KM12 colon it was -68.7% (active).
On to `CC1(C=O)NC(=O)NC1=O` (stereo not drawn), for which the growth in the assay on T-47D breast was 95.2%; in the assay on BT-549 breast it was 91.4%; with MDA-MB-435 melanoma it was 111%; in the assay on SW-620 colon, 101%; with MCF7 breast, 95.6%; in the assay with HCT-116 colon it was 90.5%. The growth is 94.7% in the assay with HCC-2998 colon and 108% in the assay on KM12 colon.
In the case of `S=C(NCc1ccc2c(c1)OCO2)N1CCN(c2ncnc3c2oc2ccccc23)CC1`, the growth in the assay with T-47D breast was 1.12% (active); in the assay on BT-549 breast it was 32.3%; in the assay on MDA-MB-435 melanoma it was 19.3%; in the assay on SW-620 colon, 40.9%; in the assay on MCF7 breast, 18.7%; in the assay with HCT-116 colon it was 34.3%. The growth is 57.4% with HCC-2998 colon and 45.2% in the assay with KM12 colon.
Consider `CC(C)(O)CC(=O)NCCn1ccc2ncnc(Nc3ccc(Oc4cccc(C(F)(F)F)c4)c(Cl)c3)c21`, for which the growth in the assay with T-47D breast was -18.8% (active); in the assay with BT-549 breast, 17.5%; in the assay with MDA-MB-435 melanoma, 14.3%; with SW-620 colon, 14.1%; in the assay on MCF7 breast, 14.3%; with HCT-116 colon it was 0.422% (active). The growth was -27.2% (active) in the assay with HCC-2998 colon and 9.88% (active) with KM12 colon.
In the case of `CC[C@H](CO)Nc1nc(NCc2ccccc2)c2ncn(C(C)C)c2n1`, the growth was 48.4% with T-47D breast; 78.1% in the assay with BT-549 breast; 83.6% in the assay on MDA-MB-435 melanoma; 69.3% in the assay on SW-620 colon; 31.5% with MCF7 breast; 30.1% in the assay on HCT-116 colon. In addition, the growth is 74.5% in the assay with HCC-2998 colon and 47.6% in the assay with KM12 colon.
For `CC(C)=CCc1cc2c(cc1O)C1=C(C(=O)C3=C(NCCS3(=O)=O)C1=O)C(C=C(C)C)O2` (stereo not drawn), the growth with T-47D breast was 10.1%; with BT-549 breast it was 40.3%; in the assay on MDA-MB-435 melanoma it was -62.3% (active); in the assay with SW-620 colon it was 6.34% (active); in the assay on MCF7 breast, -43.2% (active); with HCT-116 colon, -21.2% (active). The growth in the assay with HCC-2998 colon is 32.4%; with KM12 colon, 54.5%.
In the case of `COc1cc2nccc(Oc3ccc(NC(=O)C4(C(=O)Nc5ccc(F)cc5)CC4)cc3)c2cc1OC`, the growth was -14% (active) with T-47D breast; 32.8% with BT-549 breast; 8.75% (active) in the assay with MDA-MB-435 melanoma; -27.3% (active) in the assay on SW-620 colon; 15.6% with MCF7 breast; 1.99% (active) in the assay on HCT-116 colon. In addition, the growth in the assay with HCC-2998 colon was 30.5%; in the assay with KM12 colon, 7.5% (active).
As to `CCc1nc2cc(/C=C/C(=O)NO)ccc2c(=O)n1CCc1ccc(F)cc1`, the growth is -0.122% (active) in the assay on T-47D breast; 23.8% in the assay on BT-549 breast; 17.3% with MDA-MB-435 melanoma; 6.35% (active) in the assay with SW-620 colon; 10.2% in the assay with MCF7 breast; 3.23% (active) in the assay on HCT-116 colon. The growth in the assay with HCC-2998 colon was 32.4%; in the assay on KM12 colon, 12%.
In the case of `NC1=Nc2cc(OCCCN3Cc4ccccc4C3)c(OCC3CC3)cc2C12CCCC2`, the growth was 2.41% (active) in the assay on T-47D breast; 68.6% in the assay with BT-549 breast; 38.1% in the assay with MDA-MB-435 melanoma; 76.3% in the assay with SW-620 colon; 47.5% in the assay on MCF7 breast; 32.9% in the assay on HCT-116 colon. Also, the growth was 1.52% (active) in the assay on HCC-2998 colon and 69.6% in the assay on KM12 colon.
Consider `O=C1OCC2=C1C(c1cccc(F)c1)c1cc3c(cc1N2CCO)OCCO3` (stereo not drawn), for which the growth with T-47D breast was 46.8%; with BT-549 breast it was 43.6%; in the assay with MDA-MB-435 melanoma, -40.7% (active); with SW-620 colon, 26.8%; in the assay with MCF7 breast, 15.6%; in the assay with HCT-116 colon, 11.2%. The growth is 8.09% (active) in the assay with HCC-2998 colon and 14% in the assay on KM12 colon.

(Values after PubChem BioAssay (NCI).)
